Our source for the composite z-score, z-score and composite Z-score values is PubChem BioAssay.

Molecules are shown by their SMILES. The source made the active and inactive calls.

Assay [1] deals with Human papillomavirus type 1a protein E7 (residues 44-93). Briefly: HPV1a E7 fragment binders on microarrays, primary screen, biochemical, small-molecule microarray, residues 44-93, 635 nm fluorescence (AID 1108).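 Further: E7 fragment applied at 1 µg/mL in TBST for 1 h at 4 C; score combines spot fluorescence with its signal to noise ratio.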 The settings on record: small-molecule microarray binding, fluorescence 635 nm; higher = more signal.
Assay [2] can be described thus: modulators of HCV replicon luciferase signal, primary screen, HCV replication inhibitor project, Huh7 cells, luciferase reporter (AID 1109).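 Further: huh7 hepatoma cells harbouring a luciferase neomycin HCV replicon reporter; luciferase luminescence as measure of HCV replicon replication; test concentration not given here.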 The settings on record: 48 h, higher = more signal. (A replicon is a self-replicating genome or part of one, used to study replication in cells.)
Assay [3] concerns the target Left-right determination factor 2 (Homo sapiens) (UniProt O00292). Description: LEFTY2 binders on small-molecule microarrays, primary screen, biochemical, small-molecule microarray, 635 nm fluorescence scan (AID 1110). The settings on record: LEFTY2 binding, higher = more signal.
Assay [4] deals with Calmodulin-1 (Homo sapiens) (UniProt P0DP23). Briefly: CALM1 binders on microarrays, EGTA buffer, profiling panel, biochemical, small-molecule microarray, Cy5-labelled CALM1 (AID 1111).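 Further: labelled calmodulin applied in Tris saline Tween buffer holding calcium plus EGTA and DTT.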 The conditions noted are these: Cy5-CALM1 binding fluorescence, higher = more signal.
Assay [5] has the same target. Briefly: calcium-bound CALM1 binders on microarrays, profiling panel, artefact control for SMM control-protein annotation, biochemical, small-molecule microarray, Cy5-labelled CALM1, plus calcium (AID 1112).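 Further: score merges spot fluorescence with signal to noise from triplicate slides.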 The settings on record: Cy5-CALM1 binding fluorescence, higher = more signal.
A short description of assay [6]: small-molecule microarray binders of probe aWnt5a, primary screen, biochemical, biotinylated probe, 635/667 nm fluorescence (AID 1113).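 Further: score merges 667 nm fluorescence intensity with signal-to-noise per printed feature.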 The conditions noted are these: higher = more signal.
Assay [7] in a line: small-molecule microarray binders of probe aShh, primary screen, biochemical, biotinylated probe, 635/667 nm fluorescence (AID 1114).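 Further: probe is biotin-labelled aShh protein from a stem cell growth factor screen; measures binding of labelled protein to compounds printed on the slide; score merges feature fluorescence at 667 nm with signal-to-noise.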 The settings on record: higher = more signal.
Assay [8] in a line: small-molecule microarray binders of probe aNog, primary screen, biochemical, biotinylated probe, 635/667 nm fluorescence (AID 1115).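 Further: probe is biotinylated aNog protein used at 0.15 µg/mL for 1 h at 4 C; z-score combines 667 nm fluorescence of each spot with its signal to noise.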 The settings on record: higher = more signal.
For assay [9], the target named is Torsin-1A-interacting protein 1 (Homo sapiens) (UniProt Q5JTV8). Description: LAP1 binders from COS7 cell lysate, primary screen, small-molecule microarray, 635/667 nm fluorescence (AID 1116). The conditions noted are these: COS7-hLAP1 lysate binding, 635 nm fluorescence, higher = more signal.
Sequence of Torsin-1A-interacting protein 1 (Homo sapiens) (Q5JTV8 whole entry, looked up): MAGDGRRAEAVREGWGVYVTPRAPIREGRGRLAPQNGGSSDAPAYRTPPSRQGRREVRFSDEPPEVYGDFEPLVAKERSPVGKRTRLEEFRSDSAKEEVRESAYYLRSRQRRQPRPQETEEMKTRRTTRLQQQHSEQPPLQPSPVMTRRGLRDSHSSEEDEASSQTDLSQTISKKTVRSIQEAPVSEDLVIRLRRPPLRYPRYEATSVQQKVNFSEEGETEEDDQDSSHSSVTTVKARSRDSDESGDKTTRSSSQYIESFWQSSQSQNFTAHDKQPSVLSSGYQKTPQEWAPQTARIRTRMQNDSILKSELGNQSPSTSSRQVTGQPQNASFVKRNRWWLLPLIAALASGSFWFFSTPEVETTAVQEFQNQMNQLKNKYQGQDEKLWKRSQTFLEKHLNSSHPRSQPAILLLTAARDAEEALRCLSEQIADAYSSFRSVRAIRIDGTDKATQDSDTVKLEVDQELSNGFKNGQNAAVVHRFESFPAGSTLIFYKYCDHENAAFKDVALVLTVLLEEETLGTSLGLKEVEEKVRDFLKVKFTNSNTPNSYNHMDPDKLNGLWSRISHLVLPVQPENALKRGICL
In assay [10] the target is Alpha-bungarotoxin (Bungarus multicinctus) (UniProt P60615). Briefly: alpha-bungarotoxin binders on microarray, profiling panel, artefact control for SMM control protein annotation, biochemical, small-molecule microarray, Alexa647 label, 635/667 nm fluorescence (AID 1117). The settings on record: alpha-BTX-A647 binding fluorescence, higher = more signal.
Sequence of Alpha-bungarotoxin (Bungarus multicinctus) (P60615 whole entry, looked up): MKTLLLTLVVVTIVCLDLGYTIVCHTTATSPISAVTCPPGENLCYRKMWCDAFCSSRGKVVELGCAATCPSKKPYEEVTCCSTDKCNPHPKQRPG
The next assay concerns the target Albumin (Bos taurus) (UniProt P02769). Description: bovine serum albumin binders on microarray, profiling panel, artefact control for SMM control protein annotation, biochemical, small-molecule microarray, Alexa647 label, 635/667 nm fluorescence (AID 1118).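 Further: score merges 667 nm emission intensity and signal-to-noise per printed compound spot.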 The conditions noted are these: BSA-A647 binding, fluorescence 635 nm, higher = more signal.
A short description of assay [11]: small-molecule microarray binders of probe aXIP, primary screen, biochemical, NeuroSMM set, 635/667 nm fluorescence (AID 1119).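 Further: probe is the protein aXip251-270 applied at 1 µg/mL to compound-printed slides; binding of probe to printed compounds measured as 667 nm fluorescence plus signal to noise.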 The settings on record: higher = more signal, called active from +8 up or from −8 down.
The nature of assay [12]: small-molecule binders of probe aNOTCH3, primary screen, biochemical, small-molecule microarray, 635/667 nm fluorescence (AID 1120).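 Further: probe is a biotin-tagged antibody raised against NOTCH3 rather than NOTCH3 protein; score merges spot fluorescence near 667 nm with spot signal to noise.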 The conditions noted are these: higher = more signal.
Assay [13] in a line: small-molecule binders of probe aNOTCH2, primary screen, biochemical, small-molecule microarray, 635/667 nm fluorescence (AID 1121).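 Further: score merges feature fluorescence read at 667 nm with its signal to noise.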 The settings on record: higher = more signal.
The target of assay [14] is Carbonic anhydrase 2 (Homo sapiens) (UniProt P00918). Briefly: CAII small-molecule binders, profiling panel, biochemical, small-molecule microarray, Alexa647-labelled CAII (AID 1122). The settings on record: CAII-A647 binding fluorescence, higher = more signal.
Assay [15] in a line: COS7 lysate on small-molecule microarray, probe aHis, 635 nm (AID 1123).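 Further: z-score combines 667nm fluorescence intensity with signal-to-noise per printed compound spot.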 The conditions noted are these: COS7 cell lysate, fluorescence, higher = more signal.
Assay [16] can be described thus: compound binding in COS7 lysate, probe aLAP1, primary screen, cell lysate, small-molecule microarray (AID 1124).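 Further: lysate comes from COS7 cells expressing LAP1 and is applied at 0.3 µg/mL; score merges spot fluorescence near 667 nm with signal-to-noise over triplicate slides.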 The settings on record: probe aLAP1, fluorescence, higher = more signal.
In another assay the test system is Sam68 (KHDRBS1). Briefly: Sam68 small-molecule binders, primary screen, biochemical, small-molecule microarray, 635 nm fluorescence (AID 1125).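 Further: score merges 667 nm channel intensity with signal to noise over triplicate slides.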 The conditions noted are these: small-molecule microarray binding, higher = more signal.
For assay [17], the system named is Chordin-like protein 2 (CHRDL2). Briefly: CHRDL2 small-molecule binders, primary screen, biochemical, small-molecule microarray, 635 nm fluorescence (AID 1126).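 Further: printed compound slides probed with Chrdl2 protein at 4 µg/mL for 1 h at 4 C; score merges 667 nm emission intensity with signal to noise over three replicate slides.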 The settings on record: small-molecule microarray binding, fluorescence 635 nm; higher = more signal.
Assay [18] addresses Concanavalin-A (Canavalia ensiformis) (UniProt P02866). Description: ConA small-molecule binders, primary screen, artefact control for SMM control protein annotation, biochemical, small-molecule microarray, Alexa647 label, 635 nm (AID 1127).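 Further: z combines 667 nm emission intensity with signal-to-noise across three replicate slides.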 The conditions noted are these: ConA-A647 binding fluorescence, higher = more signal.

Sequence of Concanavalin-A (Canavalia ensiformis) (P02866 whole entry, looked up): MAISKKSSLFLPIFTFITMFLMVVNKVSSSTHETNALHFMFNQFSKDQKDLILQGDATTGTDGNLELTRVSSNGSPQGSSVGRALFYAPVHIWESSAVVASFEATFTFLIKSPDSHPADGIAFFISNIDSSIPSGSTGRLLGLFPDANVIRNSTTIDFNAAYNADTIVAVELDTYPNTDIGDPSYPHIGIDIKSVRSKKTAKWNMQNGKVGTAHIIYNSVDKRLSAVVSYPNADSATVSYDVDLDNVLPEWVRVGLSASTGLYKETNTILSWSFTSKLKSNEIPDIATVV
Sequence of Albumin (Bos taurus) (P02769 whole entry, looked up): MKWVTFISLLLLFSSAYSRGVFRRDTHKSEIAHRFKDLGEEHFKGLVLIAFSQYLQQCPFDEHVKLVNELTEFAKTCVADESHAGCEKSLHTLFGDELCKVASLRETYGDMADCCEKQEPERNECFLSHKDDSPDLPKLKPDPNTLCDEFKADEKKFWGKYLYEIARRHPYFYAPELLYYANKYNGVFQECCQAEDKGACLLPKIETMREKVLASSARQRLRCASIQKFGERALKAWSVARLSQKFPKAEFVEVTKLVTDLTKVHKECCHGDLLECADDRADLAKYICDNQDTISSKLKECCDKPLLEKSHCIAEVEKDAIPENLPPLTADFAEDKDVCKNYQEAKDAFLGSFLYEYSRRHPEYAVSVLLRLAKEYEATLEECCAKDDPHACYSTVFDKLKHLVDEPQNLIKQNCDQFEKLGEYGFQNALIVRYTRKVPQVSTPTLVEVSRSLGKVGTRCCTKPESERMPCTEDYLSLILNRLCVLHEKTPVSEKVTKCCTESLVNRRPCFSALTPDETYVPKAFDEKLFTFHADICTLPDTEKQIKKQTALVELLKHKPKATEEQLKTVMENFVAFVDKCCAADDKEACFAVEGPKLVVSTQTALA
Sequence of Left-right determination factor 2 (Homo sapiens) (O00292 whole entry, looked up): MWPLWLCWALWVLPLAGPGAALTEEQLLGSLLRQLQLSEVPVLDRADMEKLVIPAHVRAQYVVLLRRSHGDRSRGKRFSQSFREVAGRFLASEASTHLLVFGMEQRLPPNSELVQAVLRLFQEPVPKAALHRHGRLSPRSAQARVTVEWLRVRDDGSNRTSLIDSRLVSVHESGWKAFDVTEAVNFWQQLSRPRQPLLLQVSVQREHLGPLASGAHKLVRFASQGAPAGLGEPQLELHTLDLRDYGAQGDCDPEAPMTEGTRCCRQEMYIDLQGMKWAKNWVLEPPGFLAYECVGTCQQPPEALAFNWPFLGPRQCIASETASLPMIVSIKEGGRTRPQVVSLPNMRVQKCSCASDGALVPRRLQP

Take `COCCOC(=O)N1C(=O)[C@@]2(c3cc(C#CC4(O)CCCCCC4)ccc31)[C@H](C(=O)N1CCN(c3ncccn3)CC1)[C@H]1C(=O)O[C@H](c3ccccc3)[C@H](c3ccccc3)N1[C@@H]2c1ccc(O)cc1`: the composite z-score in assay [1] was 0.958; in assay [3], -0.28; in assay [4], 1.56; in assay [5], 1.05; in [6], 0.0633; in assay [7] it was 0.128. The composite z-score was -0.261 in assay [8]; 1.53 in assay [9]; 1.61 in assay [10]; 0.886 with Albumin (Bos taurus); -0.0006 in [12]; -0.0795 in assay [13]. Besides, the composite z-score is 0.35 in assay [14]; 1.12 in assay [15]; 0.73 in assay [16]; 1.22 with Sam68 (KHDRBS1); -0.35 in assay [17]; 1.11 in [18]. In assay [2], this compound showed a z-score of -1.69. The composite Z-score in [11] was 0.528 (inactive).
As for `CCCCCCCCCCC(O)C1C=CC2C(=O)NC(=O)C2N1Nc1ccccn1` (stereo not given), the composite z-score is 1.08 in assay [1]; -0.765 in [3]; 1.4 in [4]; 0.945 in [5]; -0.0566 in [6]; 0.337 in assay [7]. In addition, the composite z-score in assay [8] was 1.7; in [9] it was -0.0182; in [10], 0.217; with Albumin (Bos taurus), 0.616; in [12], 0.0159; in [13] it was 0.0118. The composite z-score in [14] is 0.287; in assay [15], 1.85; in assay [16], -0.0065; in the assay with Sam68 (KHDRBS1) it was -0.182; in [17], -0.9; in [18], 0.709. For the same compound, the z-score in [2] is -2.64. In addition, in assay [11], the composite Z-score was -0.118 (inactive).
With `CC(C)(C)OC(=O)CC[C@]1(C(=O)O)COC(c2ccc(OCCCO)cc2)=N1`, the composite z-score is 0.191 in [1]; -0.225 in [3]; 0.155 in [4]; 0.568 in [5]; 0.105 in assay [6]; 0.0326 in [7]. In addition, the composite z-score in assay [8] was 0.609; in [9], 0.672; in assay [10] it was -0.582; in the assay with Albumin (Bos taurus), 0.374; in assay [12] it was 0.102; in assay [13], -0.0966. For the same compound, the composite z-score in assay [14] is 0.803; in [15], 1.11; in assay [16], -0.156; with Sam68 (KHDRBS1), -1.05; in [17] it was -1.92; in [18], 0.135. In assay [2], this compound came in with a z-score of 0.0847. The composite Z-score in assay [11] was -0.0004 (inactive).
As for `CC(C)NC(=O)[C@@H]1c2ccccc2C(=O)N(Cc2cc(C(F)(F)F)cc(C(F)(F)F)c2)[C@H]1c1ccc(CO)cc1`, the composite z-score was 0.376 in [1]; 0.147 in assay [3]; 0.876 in [4]; 0.221 in assay [5]; -0.176 in assay [6]; -0.0793 in [7]. The composite z-score in [8] is 0.735; in assay [9], 0.724; in [10] it was 0.594; with Albumin (Bos taurus) it was 0.52; in assay [12], -0.0931; in assay [13], -0.0052. In addition, the composite z-score in assay [14] turned out to be 0.298; in assay [15] it was 2.38; in assay [16] it was 0.706; in the assay on Sam68 (KHDRBS1), 1.3; in assay [17] it was 0.0933; in assay [18], 1.09. This compound came in with a z-score in [2] of -0.153. The composite Z-score in assay [11] was 1.21 (inactive).
For `COc1ccc(C(=O)Nc2ccc(CN3C(=O)[C@]4(O[C@H](CCn5cc([C@H](O)c6ccccc6)nn5)[C@@H]([Si](C)(C)c5ccc(OC)cc5)[C@@H]4C)c4ccccc43)cc2)cc1`, the composite z-score in assay [1] was 0.237; in [3], -0.48; in assay [4], -0.0217; in assay [5], 0.187; in [6], 0.158; in [7], -0.453. In addition, the composite z-score in assay [8] is 0.0771; in assay [9], 0.706; in [10] it was 1.14; in the assay with Albumin (Bos taurus), 0.109; in assay [12] it was 0.0026; in [13], -0.132. Moreover, the composite z-score in assay [14] was 0.52; in assay [15], 0.891; in assay [16], -0.127; in the assay on Sam68 (KHDRBS1), 0.619; in assay [17], -0.313; in assay [18], -0.0974. In addition, the z-score in [2] is -4.97. Also, the composite Z-score in assay [11] was 0.0958 (inactive).
